Drawing on PubChem BioAssay, this text covers composite z-score and z-score for 16 compounds.

In experiment [1] the test system is Human papillomavirus type 1a protein E7 (residues 44-93). In words: small molecules binding HPV E7 44-93 – biochemical, small-molecule microarray, residues 44-93, 635 nm fluorescence, primary screen (AID 1108).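 Further: E7 fragment applied at 1 µg/mL in TBST for 1 h at 4 C; score combines spot fluorescence with its signal to noise ratio.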 Particulars: fluorescence 635 nm, higher = more signal.
A short description of experiment [2]: hepatitis C replication reporter changes, two-sided – Huh7 cells, luciferase reporter, HCV replication inhibitor project, primary screen (AID 1109).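 Further: huh7 hepatoma cells harbouring a luciferase neomycin HCV replicon reporter; luciferase luminescence as measure of HCV replicon replication; test concentration not given here.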 Particulars: Huh7 HCV replicon luciferase reporter, 48 h; higher = more signal.
The target in experiment [3] is Left-right determination factor 2 (Homo sapiens) (UniProt O00292). Briefly: small molecules binding LEFTY2 protein – biochemical, small-molecule microarray, 635 nm fluorescence scan, primary screen (AID 1110). The settings on record: higher = more signal.
Chain of Left-right determination factor 2 (Homo sapiens) (O00292 whole entry, looked up): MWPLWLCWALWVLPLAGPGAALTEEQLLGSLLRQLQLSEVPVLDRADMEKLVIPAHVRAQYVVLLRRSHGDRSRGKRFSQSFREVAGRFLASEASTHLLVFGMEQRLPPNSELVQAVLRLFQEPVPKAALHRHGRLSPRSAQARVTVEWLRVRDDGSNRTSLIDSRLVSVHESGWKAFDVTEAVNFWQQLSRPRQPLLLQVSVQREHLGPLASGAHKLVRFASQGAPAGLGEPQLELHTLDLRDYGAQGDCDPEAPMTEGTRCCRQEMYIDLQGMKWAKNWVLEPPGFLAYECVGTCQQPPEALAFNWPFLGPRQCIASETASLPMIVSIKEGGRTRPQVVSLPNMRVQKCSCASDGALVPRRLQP
Experiment [4] addresses Calmodulin-1 (Homo sapiens) (UniProt P0DP23). In words: small molecules binding calmodulin-1 with EGTA – biochemical, small-molecule microarray, Cy5-labelled CALM1, profiling panel (AID 1111).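 Further: labelled calmodulin applied in Tris saline Tween buffer holding calcium plus EGTA and DTT.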 The settings on record: Cy5-CALM1 binding fluorescence, higher = more signal.
Experiment [5] shares this target. Briefly: small molecules binding Ca-loaded calmodulin-1 – biochemical, small-molecule microarray, Cy5-labelled CALM1, plus calcium, artefact control for SMM control-protein annotation, profiling panel (AID 1112).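 Further: score merges spot fluorescence with signal to noise from triplicate slides.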 Particulars: Cy5-CALM1 binding fluorescence, higher = more signal.
A short description of experiment [6]: probe aWnt5a binding to arrayed compounds – biochemical, biotinylated probe, 635/667 nm fluorescence, primary screen (AID 1113).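 Further: score merges 667 nm fluorescence intensity with signal-to-noise per printed feature.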 The settings on record: small-molecule microarray, higher = more signal.
The nature of experiment [7]: probe aShh binding to arrayed compounds – biochemical, biotinylated probe, 635/667 nm fluorescence, primary screen (AID 1114).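 Further: probe is biotin-labelled aShh protein from a stem cell growth factor screen; measures binding of labelled protein to compounds printed on the slide; score merges feature fluorescence at 667 nm with signal-to-noise.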 Particulars: small-molecule microarray, higher = more signal.
Experiment [8] can be described thus: probe aNog binding to arrayed compounds – biochemical, biotinylated probe, 635/667 nm fluorescence, primary screen (AID 1115).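 Further: probe is biotinylated aNog protein used at 0.15 µg/mL for 1 h at 4 C; z-score combines 667 nm fluorescence of each spot with its signal to noise.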 Particulars: small-molecule microarray, higher = more signal.
The target in experiment [9] is Torsin-1A-interacting protein 1 (Homo sapiens) (UniProt Q5JTV8). Briefly: compound microarray binding of lysate hLAP1 – cell lysate, small-molecule microarray, COS7 lysate, 635/667 nm fluorescence, primary screen (AID 1116). Particulars: 635 nm fluorescence, higher = more signal.
Chain of Torsin-1A-interacting protein 1 (Homo sapiens) (Q5JTV8 whole entry, looked up): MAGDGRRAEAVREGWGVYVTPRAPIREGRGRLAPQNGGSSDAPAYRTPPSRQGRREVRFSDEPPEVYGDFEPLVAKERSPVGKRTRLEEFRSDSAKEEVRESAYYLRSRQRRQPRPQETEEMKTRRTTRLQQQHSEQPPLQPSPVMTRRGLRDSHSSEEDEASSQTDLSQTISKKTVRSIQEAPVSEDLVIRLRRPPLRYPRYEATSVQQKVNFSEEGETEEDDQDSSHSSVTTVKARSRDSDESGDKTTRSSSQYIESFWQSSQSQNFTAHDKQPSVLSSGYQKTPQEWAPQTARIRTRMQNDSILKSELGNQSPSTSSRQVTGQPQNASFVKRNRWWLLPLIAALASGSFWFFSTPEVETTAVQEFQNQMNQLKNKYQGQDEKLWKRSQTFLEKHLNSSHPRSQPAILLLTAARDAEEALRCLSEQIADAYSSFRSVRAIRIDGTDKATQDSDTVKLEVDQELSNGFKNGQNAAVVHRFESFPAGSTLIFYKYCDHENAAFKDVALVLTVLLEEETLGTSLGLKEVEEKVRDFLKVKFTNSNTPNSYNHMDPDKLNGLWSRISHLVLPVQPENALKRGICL
Experiment [10] deals with Alpha-bungarotoxin (Bungarus multicinctus) (UniProt P60615). In words: compounds binding labelled alpha-BTX control protein – biochemical, small-molecule microarray, Alexa647 label, 635/667 nm fluorescence, artefact control for SMM control protein annotation, profiling panel (AID 1117). Particulars: alpha-BTX-A647 binding fluorescence, higher = more signal.
Chain of Alpha-bungarotoxin (Bungarus multicinctus) (P60615 whole entry, looked up): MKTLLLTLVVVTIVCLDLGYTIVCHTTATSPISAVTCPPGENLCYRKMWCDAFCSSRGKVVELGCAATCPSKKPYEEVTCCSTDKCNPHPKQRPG

In the case of `C=CCOC(=O)[C@@H]1[C@H]2C(=O)O[C@H](c3ccccc3)[C@H](c3ccccc3)N2[C@H](c2ccc(OCCOC(=O)[C@@H]3C[C@@H]4C(=O)NCC(=O)N4[C@@H]3c3ccc(O)cc3)cc2)[C@@]12C(=O)Nc1ccc(I)cc12`, the composite z-score is 0.403 in experiment [1]; 0.902 in experiment [3]; 1.2 in experiment [4]; 0.499 in experiment [5]; -0.101 in [6]; 0.0796 in experiment [7]. Further, the values for the composite z-score in experiment [8], in [9] and in [10] were -0.175, 1.4 and 0.872, respectively. For the same compound, the z-score in experiment [2] was -1.29.
Turning to `COCCOC(=O)N1C(=O)[C@@]2(c3ccccc31)[C@H](C(=O)N1CCc3cc(OC)c(OC)cc3C1)[C@H]1C(=O)O[C@H](c3ccccc3)[C@H](c3ccccc3)N1[C@@H]2c1ccc(OCCO)cc1`, the composite z-score in experiment [1] is 1.02; in experiment [3] it was 0.295; in experiment [4] it was 1.28; in experiment [5], 0.366; in experiment [6], -0.147; in experiment [7], -0.0863. Besides, the composite z-score is 0.495 in experiment [8], 1.05 in experiment [9] and 0.663 in experiment [10]. Moreover, the z-score in [2] is -1.39.
Consider `Cc1ccc(N2C(=O)c3ccccc3[C@@H](C(=O)NC3CC3)[C@@H]2c2ccc(CO)cc2)nc1`, for which the composite z-score in experiment [1] was -1.51; in experiment [3] it was -3.3; in [4], -1.35; in experiment [5], -1.25; in experiment [6], -0.268; in experiment [7], -0.0866. Further, the values for the composite z-score in experiment [8], in experiment [9] and in experiment [10] were -0.126, -0.13 and -1.36, respectively. In experiment [2], this compound showed a z-score of -0.312.
`CN(C)CCCCCCNC(=O)[C@@H]1C[C@@H]2C(=O)N[C@@H](Cc3ccccc3)C(=O)N2[C@@H]1c1ccc(O)cc1`: the composite z-score in experiment [1] was 1.13; in experiment [3] it was 1.02; in experiment [4] it was -0.565; in experiment [5], -1.14; in [6], -0.0425; in experiment [7], 0.0668. The composite z-score in experiment [8] was determined as 0; in experiment [9], 1.32; in experiment [10], 2.47. The z-score in experiment [2] amounted to 2.17.
For `CCOC(=O)C1=CC[C@@H](c2ccccc2)N(S(=O)(=O)c2ccc(C)cc2)[C@H]1c1ccccc1C`, the composite z-score is 1.18 in [1]; 0.104 in [3]; 0.232 in experiment [4]; 0.296 in experiment [5]; -0.0512 in experiment [6]; 0.294 in experiment [7]. The composite z-score in experiment [8] was -0.0496; in [9] it was 0.336; in [10], -0.0244. Further, the z-score in experiment [2] is -1.6.
With `C=CCNC(=O)[C@H]1[C@@H]2C(=O)O[C@@H](c3ccccc3)[C@@H](c3ccccc3)N2[C@@H](c2ccccc2OCCO)[C@]12C(=O)Nc1ccc(C#CCC(C(=O)OC)C(=O)OC)cc12`, the composite z-score stood at 1.46 in [1]; 1.07 in experiment [3]; 2.02 in experiment [4]; 1.24 in [5]; 0.0914 in experiment [6]; 0.224 in experiment [7]. Moreover, the composite z-score in experiment [8] is 0.46; in experiment [9] it was 1.37; in experiment [10], 2.13. This compound also yielded a z-score in [2] of -2.33.
With `COc1ccc(C#Cc2ccc3c(c2)[C@]2(C(=O)N3)[C@H](c3ccccc3OCCO)N3[C@H](c4ccccc4)[C@H](c4ccccc4)OC(=O)[C@H]3[C@@H]2C(=O)Nc2nc3ccccc3s2)cc1`, the composite z-score in experiment [1] is 1.35; in [3], 0.464; in experiment [4], 0.844; in [5] it was -0.104; in experiment [6], -0.128; in experiment [7], -0.0556. The composite z-score in experiment [8] worked out at 1.76; in experiment [9], 0.307; in experiment [10] it was 1.62. This compound also had a z-score in [2] of -2.83.
For the compound `COc1cc2c(cc1OC)CN(C(=O)[C@@H]1[C@H]3C(=O)O[C@H](c4ccccc4)[C@H](c4ccccc4)N3[C@H](c3ccc(O)cc3)[C@@]13C(=O)Nc1ccccc13)CC2`, the composite z-score in experiment [1] was 1.39; in experiment [3], 0.0147; in experiment [4], 0.457; in experiment [5], 0.603; in experiment [6], -0.154; in experiment [7] it was -0.167. Besides, the composite z-score was -0.321 in [8], 0.688 in experiment [9] and 1.74 in experiment [10]. In [2], this compound gave a z-score of -1.74.
Turning to `O=C(CS)NCCCCCCNC(=O)[C@@H]1C[C@@H]2C(=O)NCC(=O)N2[C@@H]1c1cccc(OCCO)c1`, the composite z-score was 1.41 in experiment [1]; -0.709 in [3]; 2.44 in experiment [4]; -0.215 in experiment [5]; -0.177 in experiment [6]; -0.188 in [7]. Moreover, the composite z-score in experiment [8] is -0.652; in experiment [9], 1.21; in experiment [10] it was 1.1. In experiment [2], this compound showed a z-score of -0.895.
As for `C[C@H]1C2[C@H](Cc3ccccc3)NC(=O)[C@]23C(=O)N[C@H](Cc2ccccc2)C(=O)N2CCC[C@H]2C(=O)NC/C=C\C/C=C/C3[C@@H]2O[C@]12C` (stereo not given in full), the composite z-score in experiment [1] was -0.355; in experiment [3], 0.203; in experiment [4], -0.404; in experiment [5], -0.863; in experiment [6], -0.0165; in [7] it was -0.0146. The composite z-score in experiment [8] is -0.0003; in experiment [9] it was 0.0015; in experiment [10], 1.18. In experiment [2], this compound displayed a z-score of 0.255.
Regarding `O=C(NCCN1CCOCC1)[C@@H]1c2ccccc2C(=O)N(C2CCCCC2)[C@H]1c1ccc(CO)cc1`, the composite z-score is 1.44 in experiment [1]; -0.0308 in experiment [3]; 0.0999 in experiment [4]; -0.336 in [5]; -0.101 in experiment [6]; -0.138 in experiment [7]. The composite z-score in experiment [8] was 0.76; in [9], 0.0614; in experiment [10], -0.0569. In [2], this compound had a z-score of -1.49.
`C=C(CCCC)/C(=C/C[C@@H](OC(C)=O)c1ccc(OCCO)cc1)c1cnc2ccccc2c1`: the composite z-score in experiment [1] is 1.13; in experiment [3], 0.285; in experiment [4], -0.276; in experiment [5], -0.642; in experiment [6], -0.0735; in experiment [7], -0.214. For the same compound, the values for the composite z-score in experiment [8], in [9] and in experiment [10] were -0.158, 0.887 and 1.29, respectively. The compound also showed a z-score in experiment [2] of -1.44.
For the compound `CCOC(=O)C[C@H]1[C@H](OC(=O)c2ccc(-c3ccccc3)cc2)[C@@H](NC(=O)Cc2ccc(OC)cc2)c2cc(OCCCO)ccc2N1C(=O)c1ccccc1`, the composite z-score in [1] is 0.269; in experiment [3], -0.458; in [4] it was 0.211; in experiment [5], 0.0935; in experiment [6], -0.0643; in [7], -0.17. The composite z-score in [8] is -0.306; in experiment [9], 0.294; in experiment [10], 0.582. The z-score in [2] is -0.898.
Consider `COc1ccc(C(O)C2C=CC3C(=O)N(Cc4ccccc4)C(=O)C3N2n2cnnc2)cc1OCc1ccccc1` (stereo not given), for which the composite z-score was 0.958 in experiment [1]; -0.355 in experiment [3]; 0.0367 in experiment [4]; -0.485 in [5]; -0.096 in experiment [6]; -0.18 in experiment [7]. Moreover, the composite z-score came out at 0.393 in experiment [8], 0.383 in experiment [9] and 0.161 in experiment [10]. In [2], this compound displayed a z-score of -1.04.
Consider `COCC(=C=CC[C@@H](O)c1cccc(OCCO)c1)C[C@@H](O)c1ccccn1`, for which the composite z-score in [1] was -0.768; in [3], 0.493; in experiment [4] it was -0.301; in experiment [5], -0.0023; in experiment [6] it was -0.0459; in experiment [7], -0.221. In addition, the composite z-score is -0.388 in [8], 1.15 in experiment [9] and 0.216 in experiment [10]. Moreover, the z-score in experiment [2] amounted to 0.0065.
In the case of `COCCOC(=O)N1C(=O)[C@@]2(c3cc(C#CCNC(N)=O)ccc31)[C@H](C(=O)Nc1nc3ccccc3s1)[C@H]1C(=O)O[C@H](c3ccccc3)[C@H](c3ccccc3)N1[C@@H]2c1ccc(OCCO)cc1`, the composite z-score in [1] was 1.26; in experiment [3], 0.825; in [4] it was 1.37; in [5], 0.662; in experiment [6] it was 0.003; in experiment [7] it was -0.382. Also, the composite z-score in [8] is -0.229; in experiment [9], 0.415; in experiment [10], 1.24. This compound also returned a z-score in [2] of -1.08.
